From PubChem BioAssay
FLuc modulator: qHTS profiling assay for firefly luciferase inhibitor/activator using purifed enzyme and Km concentrations of substrates (counterscreen for miR-21 project). Luciferin 4-monooxygenase (Photinus pyralis), P08659. purified FLuc, Km substrates, luminescence inhibition. Potency, µM (series often up to 57.5 µM), actives largely listed as inhibitors. hit rate 6.9% among 360,000; further: nearly all actives have a fitted effect of over 55% in size
Target sequence (P08659 whole entry, looked up): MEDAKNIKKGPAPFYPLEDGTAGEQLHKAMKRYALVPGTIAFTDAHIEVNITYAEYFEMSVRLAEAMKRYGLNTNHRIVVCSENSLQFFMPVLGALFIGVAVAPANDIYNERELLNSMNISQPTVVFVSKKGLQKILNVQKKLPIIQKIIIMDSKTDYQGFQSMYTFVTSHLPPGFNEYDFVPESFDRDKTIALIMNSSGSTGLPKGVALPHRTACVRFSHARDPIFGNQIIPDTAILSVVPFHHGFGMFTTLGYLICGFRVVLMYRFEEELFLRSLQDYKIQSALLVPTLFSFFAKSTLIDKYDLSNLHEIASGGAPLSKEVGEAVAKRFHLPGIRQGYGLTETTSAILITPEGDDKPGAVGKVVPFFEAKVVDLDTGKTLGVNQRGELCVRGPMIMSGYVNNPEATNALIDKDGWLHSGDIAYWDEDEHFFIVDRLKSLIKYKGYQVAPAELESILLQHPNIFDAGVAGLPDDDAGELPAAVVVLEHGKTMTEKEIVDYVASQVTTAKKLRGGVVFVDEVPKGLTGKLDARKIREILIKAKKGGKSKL
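Purified P. pyralis luciferase (10nM final) with 10uM D-luciferin and 10uM ATP (Km levels) in 50mM Tris acetate pH 7.5, 10mM Mg acetate, 0.01% Tween-20, 0.05% BSA; qHTS 6-point titration, ~60 µM downward; luminescence read.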
Rab9 prom act: qHTS Assay for Rab9 Promoter Activators; Potency, µM (top dose mostly 9.22 µM), hits mostly activators; Huh7 Rab9 promoter-luciferase reporter, luminescence, 24 h; hit rate 2.8% among 320,000; AID 485297, 2010; further: nearly all actives have a fitted effect of over 60% in size
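Cells were plated at 1500 per well in reduced-serum medium with 10% FBS and left 2 h. Compound in DMSO was then added for 24 h at 37 °C. Reporter signal was read by luminescence after 10 min with luciferase detection reagent.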
ELG1 genotox: qHTS screen for small molecules that induce genotoxicity in human embryonic kidney (HEK293T) cells expressing luciferase-tagged ELG1 | HEK293T ELG1-luciferase reporter, luminescence, 16 h | Potency, µM (top dose mostly 46 µM), most hits filed as activators | hit rate 1.3% among 330,000; further: nearly all actives have a fitted effect of over 60% in size
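ELG1-luciferase HEK293T cells, 2,000/well; compound pinned in; 16 hr, 37 °C, 5% CO2; ONE-Glo, 30 min RT; luminescence on CCD imager.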
SMN2 splice up: qHTS Assay for Enhancers of SMN2 Splice Variant Expression; HEK293 SMN2-luciferase splicing reporter, luminescence, 30-36 h; Potency, µM (highest dose often 46.1 µM), actives largely listed as activators; hit rate 2.8% among 210,000; AID 1458, 2008; further: nearly all actives have a fitted effect of over 55% in size
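HEK293 cells carry an SMN2 minigene-luciferase reporter in which exon 7 inclusion puts luciferase in frame. Cells were seeded at 2000 cells/well, attached for 10-12 hours, then exposed to compounds for 30-36 hours at 37C before ONE-Glo luminescence.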
Luc counter: Counterscreen for Luciferase (Kinase-Glo TM) Inhibition; Luciferin 4-monooxygenase (Photuris pensylvanica), Q27757; Kinase-Glo luciferase, ATP luminescence, 8 min; Potency, µM (highest dose often 38.3 µM), most hits filed as inhibitors; hit rate 0.28% among 200,000; AID 1379, 2008; further: nearly all actives have a fitted effect of over 60% in size
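Recombinant Kinase-Glo luciferase, 10 uM ATP (linear range), luciferin; imidazole pH 7.2 / KCl / MgCl2 / Tween / BSA buffer; 8 min RT; luminescence.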
NPC1 promoter act: qHTS Assay for NPC1 Promoter Activators; Potency, µM (series often up to 9.22 µM), hits mostly activators; hit rate 2.4% among 320,000; Huh7 NPC1 promoter luciferase reporter, 24 h; AID 485313, 2010; further: nearly all actives have a fitted effect of over 60% in size
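Readout is luciferase luminescence, reflecting NPC1 promoter activation in stably transfected Huh7 cells after 24 h compound exposure at 37 °C in reduced-serum medium with 10% FBS.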
Numbers stand for hits; - = inactive; ? = inconclusive; . = no result shown; [ ] = another dose, or the depositor's remark. A selection: hits, their analogues and other compounds. The true share with any hit is near 7.4%. The call rests on the fitted dose curve; in most records, active means well fitted curve in the direction sought with a large enough effect; inconclusive means small, poorly fitted or top-dose-only effect, or another doubt; inactive means no such curve, though single readings can be large; an effect the other way counts as inactive or inconclusive.

SMILES	FLuc modulator	Rab9 prom act	ELG1 genotox	SMN2 splice up	Luc counter	NPC1 promoter act
Cc1ccc(S(=O)(=O)N(C)c2ccc(C(=O)N(C)Cc3nc4ccccc4c(=O)[nH]3)cc2)cc1	-	-	-	.	.	-
COc1cc(OC)c(/C=N/N2CCN(c3ccccc3OC)CC2)c(OC)c1	-	-	-	.	.	-
COC(=O)c1ccc(NC(=O)NC2CCCCC2)cc1	?	-	-	12.6µM	-	?
COc1ccc(CCC(=O)Nc2sccc2C#N)cc1	16.9µM	2µM	6.51µM	15.8µM	-	3.98µM
O=C(Nc1ccc(-c2nc3ccccc3o2)cc1)C1CCCO1 (stereo not drawn)	1.3µM	0.45µM	?	7.9µM	-	0.32µM
CCOc1ccc(NC(=O)CN(C)C(=O)c2cn3ccccc3n2)cc1OCC	-	-	-	.	.	-
COc1ccc(Cl)cc1NC(=S)N(CCN1CCOCC1)C1CCN(C(C)=O)CC1	-	-	-	-	-	-
O=C(CCc1nc2ccccc2s1)N1CCN(S(=O)(=O)c2cccs2)CC1	-	-	-	-	-	-
COc1ccc(OCC(=O)NC(=S)N2CCCc3ccccc32)cc1	27µM	-	10µM	-	-	-
CCCCNC(=O)c1ccc2nc(-c3ccco3)c(-c3ccco3)nc2c1	?	-	-	-	-	-
Cc1ccc(-c2c(C)n3c4c(=O)n(C)c(=O)n(C)c4nc3n2-c2cccc(O)c2)cc1	-	.	.	-	.	.
CN(C)c1ccc(C(=S)NC2CCCCC2)cc1	4.8µM	2.8µM	18µM	11µM	-	3.2µM
CCOc1ccc(S(=O)(=O)NCc2ccc3c(c2)OCO3)cc1NC(C)=O	-	-	-	.	.	-
Cc1ccc(CNC(=O)CSc2ncc3c(n2)-c2ccc(Cl)cc2N(Cc2ccccc2)S3(=O)=O)cc1	-	.	.	.	.	.
Cc1sc(NC(=O)c2sc3nc4c(C)cccc4cc3c2N)c(C#N)c1C	0.54µM	?	?	-	-	-
O=C(NCCc1ccccc1)c1cc2ncc(Br)cn2n1	?	?	16µM	?	-	-
O=C(c1cnn(-c2nc3ccccc3s2)c1)c1ccccc1O	3µM	?	?	-	-	3.5µM
C/C(=N\NC(=O)c1c(Br)c(C)nn1C)c1cccc(NC(=O)c2ccccc2C)c1	12µM	-	-	-	-	-
O=C(Nn1cnnc1)c1cc2c(s1)CCCCC2	6.7µM	-	?	?	-	-
Cc1cc(C)cc(NC(=O)c2oc3ccc4c(c3c2C)C(=O)CC(C)(C)O4)c1	0.76µM	.	.	.	.	.
CCCC(=O)Nc1nc2ccc(NC(=O)c3ccc(Br)o3)cc2s1	-	-	-	?	-	-
Cc1cc(OCC(F)(F)C(F)(F)C(F)(F)C(F)F)nc(N)n1	16.9µM	-	-	-	-	-
Cc1ccc2nc(SCC3CCCCO3)[nH]c2c1 (stereo not drawn)	1.2µM	0.11µM	?	.	.	0.4µM
O=C(NCc1ccc(F)cc1)c1cc(-c2ccco2)on1	-	-	-	20µM	-	-
O=C(N/N=C/c1c[nH]c2ccccc12)c1ccccc1	13µM	?	?	.	.	?
SMILES	FLuc modulator	Rab9 prom act	ELG1 genotox	SMN2 splice up	Luc counter	NPC1 promoter act
CCc1ccc(Oc2cc(C)nc(N)n2)cc1	4.26µM	3.16µM	?	10µM	-	3.16µM
Cc1ccc2nc(-c3cccnc3)c(Nc3ccccc3C)n2c1	-	-	-	-	-	-
O=C(Nc1ccc(CSc2ccccc2)cc1)c1ccco1	2.69µM	3.98µM	7.3µM	.	.	2.82µM
Cc1cc(C(=O)N/N=C/c2ccccn2)n[nH]1	?	-	-	-	-	-
COc1cc(OC)cc(C(=O)N2CCN(C(=O)COc3ccc(C)cc3)CC2)c1	23.9µM	.	.	-	.	.
Cc1cccc(N2CCN(C(=O)CN3CCSc4ccccc43)CC2C)c1 (stereo not drawn)	-	.	.	.	.	.
CC(Sc1nnc(-c2cccs2)n1-c1ccccc1)C(=O)NCc1ccc2c(c1)OCO2 (stereo not drawn)	-	-	-	-	-	-
O=C(CSc1nnc(-c2ccccn2)o1)Nc1ccccc1	-	2.5µM	?	11µM	-	2.5µM
O=C(NCCCn1ccnc1)c1nn2c(C(F)(F)F)cc(-c3ccc(Br)cc3)nc2c1Cl	-	-	-	-	-	-
Cc1cccc2nc(-c3cccc(NC(=O)Cc4ccccc4)c3)cn12	11µM	-	-	-	-	-
C#CCn1cc(/C=C2\NC(=O)NC2=O)c2ccccc21	-	-	?	.	.	-
O=c1cc(-c2cccs2)oc2ccc(Cl)cc12	4.8µM	3.2µM	?	.	.	3.2µM
O=C(CCN1C(=O)c2ccc([N+](=O)[O-])cc2C1=O)Nc1ccccc1C(=O)O	-	-	-	.	.	-
CCOCCCNC(=O)c1cccc(OC2CCN(S(C)(=O)=O)CC2)c1	11µM	2.8µM	?	.	.	3.5µM
CCOc1ccc(CC(=O)Nc2cccc(-c3ccc4nnc(C)n4n3)c2)cc1	-	-	?	-	-	-
CC1CCCN(CC(=O)Nc2ccc(S(=O)(=O)N3CCCC3)cc2)C1 (stereo not drawn)	-	-	-	.	.	-
CSc1ccc(NC(=O)C(C)N2CCN(C)CC2)cc1 (stereo not drawn)	-	-	-	.	.	-
COc1ccc(/C=N/NC(=O)c2nc(-c3ccccc3)n(-c3ccccc3)n2)cc1	15µM	-	-	-	-	-
O=C(C1CC(=O)N(c2ccc(Cl)cc2)C1)N1CCC(c2nc3ccccc3[nH]2)CC1 (stereo not drawn)	-	-	-	.	.	-
COc1ccc(C(=O)NNC(=S)Nc2ccccc2)cc1	11µM	0.56µM	?	11µM	-	2.5µM
O=C(/C=N/NC(=O)c1ccccc1Br)c1ccccc1	9.53µM	-	-	-	-	-
CCCOc1ccc(/C=N/O)cc1	?	-	-	-	-	-
CCN=C1NN=C(c2c[nH]c3ccccc23)CS1	6µM	1.1µM	?	.	-	3.5µM
Cc1cc2nc(-c3cccnc3SCC(=O)NC3CC3)[nH]c2cc1C	2.7µM	?	?	16µM	?	?
O=C(Nc1nnc(S(=O)(=O)N2CCN(c3ccc(F)cc3)CC2)s1)c1ccco1	19µM	-	-	.	.	-
SMILES	FLuc modulator	Rab9 prom act	ELG1 genotox	SMN2 splice up	Luc counter	NPC1 promoter act
CCOc1ccc(N(CC(=O)NCCSCc2ccccc2)S(C)(=O)=O)cc1	-	-	-	.	.	-
CCOC(=O)N1CCN(C(=O)CSCc2ccc(Cl)cc2)CC1	-	-	-	-	-	-
O=C(N/N=C\c1ccncc1)c1ccccc1O	9.5µM	-	-	-	-	-
O=C(NC(=S)Nc1cccc(NC(=S)NC(=O)c2ccco2)n1)c1ccco1	-	-	-	-	-	-
COc1ccc(OC)c(CNc2ccc3c(c2)nc(C)n3C)c1	-	-	-	.	.	-
N#Cc1cccc(-c2nnc(SCc3ccccc3C#N)o2)c1	?	?	?	?	-	?
O=C(Nc1ccn(Cc2ccccc2F)n1)c1ccc(COc2cccc(Br)c2)cc1	6.7µM	1.8µM	?	?	-	1.6µM
CCOC(=O)c1sc(NCCNc2nc(C)c(C(=O)OCC)s2)nc1C	-	-	-	-	-	-
